Experimental data published in PubChem BioAssay AID1159580 (chemical genetic matrix, 2015).
Several values for one entry are separate records, joined by “and”; a condition that tells them apart may be missing. Equal values may be shown once. In all, about 5,500 compounds went through this assay and about 2,000 (36%) were called active. Another 18% or so got no clear call; they are omitted. Rule as the data show it: active = normalized growth mostly below about 0.91 (no sharp cut-off); inconclusive = no clear call, values can overlap the other calls; inactive = mostly above about 0.92. The list shows a part of the results.

Assay: chemical genetic growth profiling, strain panel (AID 1159580);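 also: tested at 20 µM; growth read once vehicle control cultures reached saturation at 30 °C; 1 = growth at the plate median or of vehicle wells; lower values mean less growth of the strain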
Conditions: S. cerevisiae deletion strains, growth OD

Measured: normalized growth

CO[C@@]1(NC(=O)Cc2cccs2)C(=O)N2C(C(=O)O)=C(COC(N)=O)CS[C@@H]21
inactive: locus YAL013W, strain DEP1, hits give low values 1 | locus YAL021C, strain ccr4, hits give low values 0.939 | locus YAL026C, strain drs2, hits give low values 0.969 | locus YAL030W, strain snc1, hits give low values 0.982 | locus YBL061C, strain skt5, hits give low values 0.97 | locus YBR009C, strain hhf1, hits give low values 1.02 | locus YBR021W, strain FUR4, hits give low values 1.01 | locus YBR023C, strain chs3, hits give low values 0.971 | locus YBR171W, strain sec66, hits give low values 0.968 | locus YBR229C, strain ROT2, hits give low values 1.01 | locus YBR231C, strain swc5, hits give low values 1.03 | locus YBR279W, strain paf1, hits give low values 0.972 | locus YCL011C, strain gbp2, hits give low values 0.976 | locus YCL016C, strain dcc1, hits give low values 0.955 | locus YCL029C, strain bik1, hits give low values 0.995 | locus YCL069W, strain vba3, hits give low values 0.989 | locus YCR088W, strain abp1, hits give low values 0.975 | locus YDL005C, strain med2, hits give low values 0.981 | locus YDL035C, strain GPR1, hits give low values 1.01 | locus YDL040C, strain nat1, hits give low values 0.981 | locus YDL074C, strain BRE1, hits give low values 1.02 | locus YDL101C, strain DUN1, hits give low values 1.01 | locus YDL134C, strain PPH21, hits give low values 1 | locus YDL185W, strain tfp1, hits give low values 0.994 | locus YDL192W, strain arf1, hits give low values 1 | locus YDR001C, strain nth1, hits give low values 0.971 | locus YDR069C, strain doa4, hits give low values 0.963 | locus YDR101C, strain arx1, hits give low values 0.984 | locus YDR137W, strain rgp1, hits give low values 0.94 | locus YDR150W, strain NUM1, hits give low values 1.01 | locus YDR159W, strain sac3, hits give low values 0.943 | locus YDR162C, strain NBP2, hits give low values 1 | locus YDR195W, strain ref2 0.98 | locus YDR297W, strain sur2, hits give low values 0.998 | locus YDR318W, strain mcm21, hits give low values 0.992 | locus YDR334W, strain swr1, hits give low values 0.97 | locus YDR335W, strain msn5, hits give low values 0.955 | locus YDR388W, hits give low values 0.99 | locus YDR392W, strain spt3, hits give low values 0.838 | locus YDR502C, strain sam2, hits give low values 0.991 | locus YEL003W, strain gim4, hits give low values 0.983 | locus YEL037C, strain rad23, hits give low values 0.97 | locus YEL061C, strain CIN8 (second series), hits give low values 0.976 | locus YEL061C, strain CIN8, hits give low values 1.01 | locus YER015W, strain faa2, hits give low values 0.99 | locus YER016W, strain bim1, hits give low values 0.949 | locus YER110C, hits give low values 0.997 | locus YER111C, strain swi4, hits give low values 0.96 | locus YER155C, strain BEM2 (second series), hits give low values 0.977 | locus YER155C, strain BEM2, hits give low values 1 | locus YER167W, strain BCK2, hits give low values 1 | locus YFR010W, strain ubp6, hits give low values 1.01 | locus YGL078C, strain dbp3, hits give low values 0.986 | locus YGL086W, strain mad1, hits give low values 0.987 | locus YGL167C, strain pmr1, hits give low values 0.978 | locus YGL173C, strain kem1, hits give low values 0.987 | locus YGL227W, strain vid30, hits give low values 0.98 | locus YGL240W, strain doc1, hits give low values 1 | locus YGL248W, strain PDE1, hits give low values 1.01 | locus YGL253W, strain hxk2, hits give low values 0.978 | locus YGR078C, strain PAC10, hits give low values 1.01 | locus YGR135W, strain pre9, hits give low values 0.989 | locus YGR252W, strain gcn5, hits give low values 0.982 | locus YHR013C, strain ard1, hits give low values 0.935 | locus YHR027C, strain rpn1, hits give low values 1.01 | locus YHR030C, strain SLT2, hits give low values 1.01 and 1.08 | locus YHR079C, strain IRE1 (second series), hits give low values 0.995 | locus YHR079C, strain IRE1, hits give low values 1.08 | locus YHR094C, strain hxt1, hits give low values 0.984 | locus YHR129C, strain ARP1, hits give low values 1 | locus YHR142W, strain chs7, hits give low values 0.936 | locus YHR200W, strain rpn10, hits give low values 0.994 | locus YIL066C, strain RNR3, hits give low values 1.01 | locus YIL073C, strain SPO22, hits give low values 1.01 | locus YIL125W, strain kgd1, hits give low values 0.995 | locus YIR030C, strain dcg1, hits give low values 0.996 | locus YJL092W, strain hpr5, hits give low values 0.989 | locus YJL095W, strain BCK1 (second series), hits give low values 0.967 | locus YJL095W, strain BCK1, hits give low values 1.01 and 1.06 | locus YJL115W, strain asf1, hits give low values 0.969 | locus YJL129C, strain trk1, hits give low values 0.914 | locus YJL134W, strain LCB3, hits give low values 1.01 | locus YJL154C, strain vps35, hits give low values 0.973 | locus YJL164C, strain tpk1, hits give low values 0.98 | locus YJL166W, strain qcr8, hits give low values 0.987 | locus YJL168C, strain set2, hits give low values 0.992 | locus YJL187C, strain SWE1 (second series), hits give low values 1.01 | locus YJR043C, strain POL32, hits give low values 0.986
